For 37 compounds, AC50 and outcome results are on record in PubChem BioAssay (EPA / NIEHS).

Values joined by “and” are separate entries in the source; they are usually repeats but may differ in a detail not shown here. Identical values can stand only once. Records with an inconclusive call do not appear. More than one record can exist for a structure, and the calls need not agree. Active and inactive are the calls of the source. How the source made its calls, unless noted: active means hit-call score of the fitted dose curve at least 0.9, where 1 is the maximum; inconclusive means response in the unintended direction; inactive means score below 0.9.

Test [1] is described as follows: CPHEA_Stoker_NIS_Cytotoxicity: Cytotoxicity Assessment for CPHEA's Radioactive Iodide Uptake (RAIU) Assay for Sodium/Iodide Symporter (NIS) Inhibition, Stoker and Laws Labs (AID 2283897).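 On AC50: active means loss of ATP signal versus DMSO meaning cytotoxicity.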 The method, boiled down:
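hNIS-HEK293T-EPA human kidney cells were exposed for 2 hours at room temperature to test chemicals (0.001–100uM, 0.5% final DMSO) in HEPES-buffered HBSS, pH 7.4. Viability was read as ATP content by luciferase bioluminescence, loss of signal versus DMSO.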

Test [2] has as its system turtle Thyroid Hormone Receptor, alpha (TRa), gene 101949057. The test is described as follows: ATG_trTRa_XSP2: Attagene TRANS-FACTORIAL Multi-Species (XSP1) HepG2 Assay for turtle Thyroid Hormone Receptor, alpha (TRa) (AID 2283834).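 Further: hits raise reporter mRNA over the DMSO baseline so AC50 marks activators.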 As to the method: ATG_XSP2_multi-species_TRANS is a cell-based, multiplexed assay created by modifying the existing Attagene TRANS-FACTORIAL system to include a panel of nuclear receptors from some or all the following species: human (Homo sapiens), mouse (Mus musculus), frog (Xenopus laevis), zebrafish (Danio rerio), chicken (Gallus gallus), and turtle (Chrysemys picta). The ECOTOX-FACTORIAL format uses HepG2, a human liver cell line, with measurements taken at 24 hours after chemical dosing in a 24-well plate. Xsp2 included 3 nM 6-alpha-fluorotestosterone and 1.5 nM norgestrel to stimulate the androgen receptor.ATG_trTRa_XSP2 is one of 29 assay components measured or calculated from the ATG_XSP2_multi-species_TRANS assay. It is designed to make measurements of mRNA induction, a form of inducible reporter, as detected with fluorescence intensity signals by Reverse transcription polymerase chain reaction (RT-PCR) and Capillary electrophoresis technology.The assay endpoint ATG_trTRa_XSP2 was analyzed in the positive analysis fitting direction relative to DMSO as the negative control and baseline of activity. Using a type of inducible reporter, measures of mRNA for gain-of-signal activity can be used to understand the reporter gene at the transcription factor-level as they relate to the gene TR. Furthermore, this assay endpoint can be referred to as a primary readout, because this assay has produced multiple assay endpoints where this one serves a reporter gene function. To generalize the intended target to other relatable targets, this assay endpoint is annotated to the nuclear receptor intended target family, where the subfamily is non-steroidal.
Human liver HepG2 cells are transiently transfected with multiple reporter transcription units (MRTUs) in 6-well plates using FuGene 6 reagent (Roche; 3 ml FuGene/1 mg DNA). The MRTU constructs are regulated by a cis-regulating element (promoter). […] A major difference between the CIS and TRANS system is that in CIS activities of endogenous TFs are measured, whereas the TRANS assay evaluates changes in activities of exogenous, chimeric NR-Gal4 proteins. […] At the end of 24 hour incubation, total RNA was isolated using TriZol reagent (Invitrogen). The isolated RNA is then reverse-transcribed using oligo(dT) primer and Mo-MLV reverse transcriptase (Invitrogen) with DNAse I (Ambion) treatment for 30 min. The one-tenth of the produced cDNA was amplified by PCR using Taq DNA polymerase (Invitrogen) and two reporter sequence-specific primers. The PCR products were fluorescently labeled by primer extension with 6-arboxyfluorescein (6-FAM) 5'-labeled reporter sequence-specific primer (2 min at 95 C, 20 s at 68 C and 10 min at 72 C) and these products were digested with 5U of HpaI (New England Biolabs) for 2h at 37 C. The fragments were purified using Qiaquick PCR columns (Qiagen), analyzed on an ABI 3130xL genetic analyzer (Applied Biosystems) with peak positions identified by using a set of X-rhodamine (ROX)-labeled MapMarker1000 molecular weight standards (BioVentures). The raw capillary electrophoresis data was processed using Attagraph software (Attagene).

The nature of test [3]: ATG_M_61_XSP2: Attagene TRANS-FACTORIAL Multi-Species (XSP2) HepG2 Assay for M61 Transcription Factor (Internal Marker) (AID 2283835; active means hit-call score of the fitted dose curve at least 0.9, where 1 is the maximum; inactive means score below 0.9;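 further: active means a rise in signal above the DMSO baseline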). The method, boiled down:
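HepG2 cells transiently transfected with multiple GAL4-UAS reporter units; reporter mRNA measured 24 h after dosing by RT-PCR, fluorescent labelling and capillary electrophoresis. Medium contained 3 nM 6-alpha-fluorotestosterone and 1.5 nM norgestrel; internal marker, DMSO baseline.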

For test [4], the target named is zebrafish Thyroid Hormone Receptor beta (TRb), thrb (gene 30607) (UniProt Q9PVE4). The test can be described thus: ATG_zfTRb_XSP2: Attagene TRANS-FACTORIAL Multi-Species (XSP1) HepG2 Assay for zebrafish Thyroid Hormone Receptor beta (TRb) (AID 2283836).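 On AC50: potency for induction of reporter signal above DMSO so agonist direction.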 The essentials: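 HepG2 cells transiently transfected with multiplexed GAL4-UAS reporter units expressing chimeric NR-Gal4 proteins; read 24 h after dosing. Reporter mRNA quantified by RT-PCR, 6-FAM labelling, HpaI digest and capillary electrophoresis; gain of signal fitted relative to DMSO.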

Test [5] deals with frog Thyroid hormone Receptor alpha (TRa), thra-a (gene 397942) (UniProt P15204). The test is described as follows: ATG_frTRa_XSP2: Attagene TRANS-FACTORIAL Multi-Species (XSP2) HepG2 Assay for frog Thyroid hormone Receptor alpha (TRa) (AID 2283839).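 On AC50: AC50 reflects induction of frog TRa-driven reporter mRNA above DMSO baseline.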 The method, boiled down: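 Chimeric frog TRα-GAL4 activity in human liver cells measures reporter transcript induction 24 h post-dose. Detection uses RT-PCR, HpaI-digested labelled products and fluorescence capillary electrophoresis; DMSO serves as negative control.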

Test [6] in a line: CEETOX_H295R_11DCORT_noMTC: CeeTox H295R High-throughput Steroidogenesis Assay for 11-Deoxycortisol (11DCORT), maximum tolerated concentration (MTC) filtered results only (AID 2283911; active means hit-call score of the fitted dose curve at least 0.9, where 1 is the maximum; inactive means score below 0.9). The settings on record: actives raise or lower the signal. The method, boiled down: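 Forskolin-primed (10 uM, 48 h) H295R adrenal cells are dosed for 48 h at 0.1% DMSO; medium 11-deoxycortisol is quantified by LC-MS/MS against a 7-point standard curve, with activity fitted in both directions versus DMSO.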

The nature of test [7]: CEETOX_H295R_OHPREG_noMTC: CeeTox H295R High-throughput Steroidogenesis Assay for OH-Pregnenolone (OHPREG), maximum tolerated concentration (MTC) filtered results only (AID 2283912; active means hit-call score of the fitted dose curve at least 0.9, where 1 is the maximum; inactive means score below 0.9). The settings on record: actives raise or lower the signal. The method, boiled down: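 H295R cells prestimulated 48 h with 10 uM forskolin, then exposed 48 h to compound (0.1% DMSO). 17alpha-hydroxypregnenolone in medium measured by MTBE extraction and HPLC-MS/MS; bidirectional fit vs DMSO, concentrations not MTT/MTC-filtered.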

Test [8] has as its target human Thyroid hormone Receptor alpha (TRa), THRA (gene 7067) (UniProt P10827). The test can be described thus: ATG_hTRa_XSP2: Attagene TRANS-FACTORIAL Multi-Species (XSP2) HepG2 Assay for human Thyroid hormone Receptor alpha (TRa) (AID 2283838). The essentials: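 HepG2 cells transiently transfected with multiplexed GAL4-UAS reporter units and exogenous NR-GAL4 chimeras; 24 h chemical exposure with 3 nM 6-alpha-fluorotestosterone and 1.5 nM norgestrel present. Reporter mRNA measured by RT-PCR, FAM labelling, HpaI digestion, capillary electrophoresis; gain-of-signal versus DMSO.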

Test [9] deals with human Thyroid hormone Receptor beta (TRb), THRB (gene 7068) (UniProt P10828). The test is described as follows: ATG_hTRb_XSP2: Attagene TRANS-FACTORIAL Multi-Species (XSP2) HepG2 Assay for human Thyroid hormone Receptor beta (TRb) (AID 2283840).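 Further: actives raise reporter mRNA so potency reflects agonist-like gain of signal.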 The essentials:
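Gain-of-signal reporter transcription, referenced to DMSO, was measured in transiently transfected HepG2 after 24 h exposure; labeled RT-PCR products were resolved by capillary electrophoresis. Assay medium included 3 nM 6-alpha-fluorotestosterone and 1.5 nM norgestrel.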

Test [10] can be described thus: ATG_XTT_Cytotoxicity_XSP2: Cytotoxicity Assessment in the Attagene TRANS-FACTORIAL Multi-Species (XSP2) HepG2 Assay (AID 2283837). The method, boiled down:
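HepG2 cells, transiently transfected with multiple reporter constructs, exposed to chemical for 24 h. Cell number assessed with XTT fluorescence read-out; loss of signal fitted relative to DMSO.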

Sequence of zebrafish Thyroid Hormone Receptor beta (TRb), thrb (gene 30607) (Q9PVE4 whole entry, looked up, the tested form may be a part): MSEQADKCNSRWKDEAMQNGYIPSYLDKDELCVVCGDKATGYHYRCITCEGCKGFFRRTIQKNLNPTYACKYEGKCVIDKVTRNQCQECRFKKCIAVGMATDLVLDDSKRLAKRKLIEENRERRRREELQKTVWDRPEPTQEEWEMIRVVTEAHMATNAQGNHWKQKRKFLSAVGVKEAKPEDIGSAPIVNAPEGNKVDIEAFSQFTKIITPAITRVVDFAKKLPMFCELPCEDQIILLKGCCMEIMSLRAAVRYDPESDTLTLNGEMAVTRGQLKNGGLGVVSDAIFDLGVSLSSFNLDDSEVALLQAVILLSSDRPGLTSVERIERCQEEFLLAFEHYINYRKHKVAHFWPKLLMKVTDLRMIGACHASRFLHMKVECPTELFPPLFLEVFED
Sequence of human Thyroid hormone Receptor alpha (TRa), THRA (gene 7067) (P10827 whole entry, looked up, the tested form may be a part): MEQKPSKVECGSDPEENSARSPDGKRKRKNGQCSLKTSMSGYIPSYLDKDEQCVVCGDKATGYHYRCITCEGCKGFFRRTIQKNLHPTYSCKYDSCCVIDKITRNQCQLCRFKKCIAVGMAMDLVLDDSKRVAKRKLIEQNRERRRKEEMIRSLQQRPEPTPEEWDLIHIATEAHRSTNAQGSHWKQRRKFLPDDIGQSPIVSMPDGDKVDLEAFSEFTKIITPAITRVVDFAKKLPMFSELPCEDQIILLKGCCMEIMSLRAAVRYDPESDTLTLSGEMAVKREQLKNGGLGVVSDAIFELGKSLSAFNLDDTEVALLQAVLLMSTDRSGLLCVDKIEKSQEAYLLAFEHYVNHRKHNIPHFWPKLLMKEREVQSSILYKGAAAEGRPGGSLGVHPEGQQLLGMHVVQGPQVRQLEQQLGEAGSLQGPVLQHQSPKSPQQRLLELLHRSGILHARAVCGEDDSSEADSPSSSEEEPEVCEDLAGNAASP
Sequence of human Thyroid hormone Receptor beta (TRb), THRB (gene 7068) (P10828 whole entry, looked up): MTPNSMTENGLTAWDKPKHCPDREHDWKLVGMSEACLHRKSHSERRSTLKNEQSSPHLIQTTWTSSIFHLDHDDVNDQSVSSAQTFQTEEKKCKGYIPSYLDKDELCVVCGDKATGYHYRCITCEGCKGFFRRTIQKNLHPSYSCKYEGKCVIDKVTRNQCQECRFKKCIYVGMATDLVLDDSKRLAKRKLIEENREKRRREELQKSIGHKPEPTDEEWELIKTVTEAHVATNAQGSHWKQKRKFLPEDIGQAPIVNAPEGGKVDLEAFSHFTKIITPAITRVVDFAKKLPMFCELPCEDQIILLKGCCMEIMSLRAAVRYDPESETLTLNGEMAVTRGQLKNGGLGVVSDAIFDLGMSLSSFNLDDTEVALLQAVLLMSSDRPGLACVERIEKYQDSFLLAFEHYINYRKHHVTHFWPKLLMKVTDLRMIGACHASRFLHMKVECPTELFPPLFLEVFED
Sequence of frog Thyroid hormone Receptor alpha (TRa), thra-a (gene 397942) (P15204 whole entry, looked up, the tested form may be a part): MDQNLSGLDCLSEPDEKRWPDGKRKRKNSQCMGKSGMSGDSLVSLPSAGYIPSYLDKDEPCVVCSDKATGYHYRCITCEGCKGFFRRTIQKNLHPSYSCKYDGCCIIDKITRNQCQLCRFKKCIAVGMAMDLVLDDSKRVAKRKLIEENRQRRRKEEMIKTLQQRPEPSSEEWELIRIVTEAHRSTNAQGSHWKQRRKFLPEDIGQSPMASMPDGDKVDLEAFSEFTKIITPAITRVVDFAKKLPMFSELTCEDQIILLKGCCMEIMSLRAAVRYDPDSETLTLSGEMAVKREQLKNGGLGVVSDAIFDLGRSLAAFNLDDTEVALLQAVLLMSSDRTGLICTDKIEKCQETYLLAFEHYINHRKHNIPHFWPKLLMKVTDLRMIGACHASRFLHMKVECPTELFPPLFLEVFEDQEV

As a reminder, the AC50 is the concentration giving half of the maximal activity seen. With `CCOC(=O)O[C@H](C)OC(=O)c1ccc2c(c1)cc(C(=O)NC1CCN(C(C)C)CC1)n2Cc1cc(-c2ccc(Cl)s2)on1`, the AC50 in test [1] is 9.92 µM (active).

With `CN(C)c1ccc(C(=C2C=CC(=[N+](C)C)C=C2)c2ccc(N(C)C)cc2)cc1`, in [1], the AC50 is 5.35 µM (active).

For the compound `NCc1cccc(C2CCN(C(=O)c3ccc(C#Cc4ccccc4F)o3)CC2)c1`, the half-maximal activity concentration (AC50) in test [1] is 16.3 µM (active).

For the compound `CCCCCCCCCCCC[N+](C)(C)C`, in [1], the result was inactive.

For `COc1cc(C(=O)NC2CCN(C)CC2)ccc1Nc1ncc2c(n1)N(C1CCCC1)CC(F)(F)C(=O)N2C`, in test [1], the result was inactive.

With `CC(C)(C)c1cc(/C=C2\SC(N)=NC2=O)cc(C(C)(C)C)c1O`, the AC50 in test [1] was 4.96 µM (active).

As to `Cc1oc2c(NC(=O)c3c(Cl)cccc3Cl)cccc2c1C(C)(C)O`, in test [1], the result was inactive.

Turning to `O=c1[nH]sc2ccccc12`, in test [1], the outcome was inactive.

Turning to `CC(=O)N1CCN(c2ccc(OC[C@H]3CO[C@](Cn4ccnc4)(c4ccc(Cl)cc4Cl)O3)cc2)CC1`, in test [1], the AC50 is 9.92 µM (active).

In the case of `CN(C)C(=O)C1(N2CCCCC2)CCN(CC[C@@]2(c3ccc(Cl)c(Cl)c3)CN(C(=O)c3ccccc3)CCO2)CC1`, the outcome in test [1] was inactive.

In the case of `O=C(O)Cc1cc(I)c(Oc2ccc(O)c(I)c2)c(I)c1`, the AC50 is 0.00328 µM (active) in test [2]; 0.504 nM (active) and 5.79 nM (active) in [4]; 0.519 nM (active) and 0.826 nM (active) in test [5]. The outcome in test [3] and in test [1] was inactive.

`CC(C)(C)c1csc(-c2cc3cc(OCc4ccccc4CC(=O)O)ccc3o2)n1`: in test [1], the AC50 was 9.92 µM (active).

Regarding `CN1C(=O)N(c2ccccc2Br)Cc2cnc(Nc3ccc4c(c3)OCC(CO)O4)nc21` (stereo not drawn), the result in [1] was inactive.

Regarding `CCCCOC(=O)CC(CC(=O)OCCCC)(OC(C)=O)C(=O)OCCCC`, the result in test [1] was inactive.

With `O=C1c2ccccc2C(=O)N1CCc1noc(-c2ccc(CN3CCCCCC3)s2)n1`, in test [1], the AC50 was 11.5 µM (active).

`CN(C[C@@H](CC[N+]12CCC(C3CCCCC3)(CC1)CC2)c1ccc(Cl)c(Cl)c1)C(=O)c1cc(C(F)(F)F)cc(C(F)(F)F)c1`: the half-maximal activity concentration (AC50) in [1] is 10.5 µM (active).

For `CCN(Cc1cccnc1)C(=O)c1cccc(Cl)c1[C@]1(C)C(=O)N(Cc2ccc(OC)cc2OC)c2ccc(Cl)cc21`, the outcome in [1] was inactive.

As to `Cc1c2ccccc2c(C)c2c1ccc1ccccc12`, the AC50 in [2] was 39.9 µM (active). The call in test [3], in [5] and in test [1] was inactive.

For `O=C(O)c1ccccc1C(=O)OCc1ccccc1`, the result in test [6] and in [7] was inactive.

As for `O=C(Nc1ccc(Cl)cc1)Nc1ccc(Cl)c(Cl)c1`, in test [1], the outcome was inactive.

For the compound `CCCCOC(=O)c1ccc(O)cc1`, the result in test [1] was inactive.

With `Clc1ccccc1C(c1ccccc1)(c1ccccc1)n1ccnc1`, the half-maximal activity concentration (AC50) in [1] was 9.92 µM (active).

As for `CCCCCCCCOC(=O)c1cc(O)c(O)c(O)c1`, in [1], the outcome was inactive.

Consider `CC(C)(O)c1ccc(CNC(=O)c2cccnc2Oc2ccc3nonc3c2)cc1`, for which the result in [1], in test [6] and in test [7] was inactive.

`CCCCCc1ccc(N)cc1`: the outcome in test [1] and in [7] was inactive.

Take `CC(C)(c1cc(Br)c(O)c(Br)c1)c1cc(Br)c(O)c(Br)c1`: the outcome in test [2], in test [3], in [4], in test [8] and in test [9] was inactive. The figures for the AC50 in [5] and in [1] were 5.76 µM (active) and 13.6 µM (active), respectively.

As to `CC/C(=C(/CC)c1ccc(O)cc1)c1ccc(O)cc1`, the call in test [2], in [3] and in [4] was inactive. Also, the AC50 in test [1] is 9.92 µM (active); in test [6], 45 µM (active).

With `CCCCCCCCOc1ccc(C(=O)c2ccccc2)c(O)c1`, the AC50 in test [7] is 30.9 µM (active).

On to `OC12N=C(c3ccccc3)SC1Cc1cc(Cl)ccc12` (stereo not drawn), for which, in test [1], the result was inactive.

Take `CCN(CC)C(=O)c1cc(S(=O)(=O)Cc2ccccc2)c(N2CCC(c3ccccc3)CC2)cc1N(CC)CCN(C)C`: the outcome in [1] was inactive.

As for `O=C(OCCCCCCOC(=O)c1ccccc1)c1ccccc1`, the result in test [1] was inactive.

Consider `CC1(C)NC(=O)N(c2ccc([N+](=O)[O-])c(C(F)(F)F)c2)C1=O`, for which the call in [2], in test [4], in test [10], in test [8], in test [5] and in test [9] was inactive. The results for the AC50 in test [5] and in test [9] were 66.4 µM (active) and 148 µM (active), respectively.

As for `C[C@]12CC[C@@H]3c4ccc(O)cc4CC[C@H]3[C@@H]1CCC2=O`, the compound was called inactive in test [3] and in test [5].

Take `Cc1cc2c(cc1C(F)(F)F)N(C(=O)Nc1ccc(Oc3cccnc3C)nc1)CC2`: the AC50 in [1] was 8.93 µM (active).

With `Clc1cc(Cl)c2c(c1)N=C1CCCCCN1C2`, the result in [1] was inactive.

In the case of `O=c1c(-c2ccc(O)cc2)coc2cc(O)cc(O)c12`, the call in test [2], in [3], in [4], in test [10], in test [8] and in test [5] was inactive. The result in test [9] was inactive.

Turning to `c1ccc(C[n+]2cccc3ccccc32)cc1`, the outcome in test [6] and in test [7] was inactive.
